Drawing on PubChem BioAssay (Tox21), this text covers Potency for eight compounds.

A number with no mark means an inactive call. Inconclusive results are not listed. Calls of active or inactive are those of the source. Unless noted, calls follow the shape of the dose curve; as a rule, active = well fitted curve in the direction sought with a large enough effect in the repeat runs; inconclusive = weak or mixed curves; inactive = no such curve, though single readings can be large; an effect the other way counts as inactive or inconclusive.

A short description of test [1]: qHTS RealTime-Glo MT Cell Viability Assay in HEK293 cells - 0 hour (AID 1224880). Also: top concentration of the series differs between compounds; nearly all actives have a fitted effect of over 45% in size. The essentials:
(§1)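 Nonlytic bioluminescent viability monitoring. HEK293 at 600 cells/well with reagent; 5 h settle; compound transfer by pintool; plates held at 37 C and read at set time points.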
(qHTS replaces the single test concentration by a dilution series.)

A short description of test [2]: A CellTox Green Cytotoxicity Assay to monitor cytotoxicity in HEK293 cells - 32 hour (AID 1224881). Also: nearly all actives have a fitted effect of over 40% in size. The essentials:
(§2)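 Cytotoxicity was tracked continuously in HEK293 cells by a DNA-binding dye excluded from viable cells. Compounds were transferred in DMSO 5 h after seeding; fluorescence was recorded at intervals up to 40 h.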

The nature of test [3]: A CellTox Green Cytotoxicity Assay to monitor cytotoxicity in HepG2 cells - 0 hour (AID 1224882). Also: nearly all actives have a fitted effect of over 35% in size. The essentials: (§3)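 Real-time, homogeneous cytotoxicity readout: dead-cell DNA staining by CellTox Green in HepG2 monolayers, fluorescence measured at timed intervals up to 40 h of continuous compound exposure.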
A short description of test [4]: A CellTox Green Cytotoxicity Assay to monitor cytotoxicity in HepG2 cells - 32 hour (AID 1224883). Also: nearly all actives have a fitted effect of over 50% in size. The essentials: as §3
The nature of test [5]: A CellTox Green Cytotoxicity Assay to monitor cytotoxicity in HEK293 cells - 8 hour (AID 1224884). Also: nearly all actives have a fitted effect of over 35% in size. The essentials: as §2
The nature of test [6]: qHTS RealTime-Glo MT Cell Viability Assay in HepG2 cells - 16 hour (AID 1224885). Also: nearly all actives have a fitted effect of over 50% in size. The essentials: (§4)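 Viability was tracked continuously by NanoLuc luminescence from prosubstrate reduced by living HepG2 cells, at successive time points over 40 h of compound exposure. Cells with reagent were preincubated 5 h at 37 °C before compound addition.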
The nature of test [7]: qHTS RealTime-Glo MT Cell Viability Assay in HEK293 cells - 24 hour (AID 1224886). Also: top concentration of the series differs between compounds; nearly all actives have a fitted effect of over 50% in size. In short, it runs like this:
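Viability tracked continuously by luminescence as live cells reduce a prosubstrate for NanoLuc; HEK293 cells preincubated 5 h, compound-treated at 37 C, and read at 0, 8, 16, 24, 32 and 40 h.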

Test [8] is described as follows: qHTS RealTime-Glo MT Cell Viability Assay in HEK293 cells - 8 hour (AID 1224887). Also: top concentration of the series differs between compounds; nearly all actives have a fitted effect of over 50% in size. The essentials: as §1
A short description of test [9]: A CellTox Green Cytotoxicity Assay to monitor cytotoxicity in HEK293 cells - 16 hour (AID 1224888). Also: nearly all actives have a fitted effect of over 35% in size. In short, it runs like this: as §2
Test [10] in a line: qHTS RealTime-Glo MT Cell Viability Assay in HepG2 cells - 0 hour (AID 1224889). Also: nearly all actives have a fitted effect of over 50% in size. In short, it runs like this: as §4
Test [11] is described as follows: A CellTox Green Cytotoxicity Assay to monitor cytotoxicity in HepG2 cells - 8 hour (AID 1224890). Also: nearly all actives have a fitted effect of over 45% in size. The essentials: as §3
A short description of test [12]: qHTS assay to identify small molecule antagonists of the estrogen receptor alpha (ER-alpha) signaling pathway using the BG1 cell line in the presence of 0.1 nM 17-beta-estradiol - cell viability counter screen (AID 1259241). Also: nearly all actives have a fitted effect of over 40% in size. The essentials:
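The cell line endogenously expresses full-length ER-alpha and carries four EREs driving luciferase. Cells are cultured 5 days hormone-free, treated 22 hr with compounds and 0.1 nM estradiol, then viability is read by fluorescence.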

Test [13] in a line: qHTS assay to identify small molecule antagonists of the androgen receptor (AR) signaling pathway using the MDA cell line in the presence of 0.5 nM R1881 - cell viability counter screen (AID 1259242). Also: nearly all actives have a fitted effect of over 45% in size. In short, it runs like this: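 Cytotoxicity toward MDA-kb2 cells is measured by CellTiter-Fluor live-cell protease fluorescence after 16 hr compound exposure at 37C in the presence of 0.5 nM R1881 stimulator.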

Test [14] addresses Estrogen receptor (Homo sapiens) (UniProt P03372). Kind of test: qHTS assay to identify small molecule antagonists of the estrogen receptor alpha (ER-alpha) signaling pathway using the BG1 cell line in the presence of 0.1 nM 17-beta-estradiol (AID 1259244). Also: nearly all actives have a fitted effect of over 50% in size. The essentials:
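After 5 days in hormone-depleted medium (charcoal-stripped serum, no phenol red), VM7Luc4E2 cells were seeded, incubated 24 h, then co-treated with compound and 0.1 nM (final) estradiol for 22 h before luminescence detection.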

The nature of test [15]: qHTS assay to identify small molecule phospholipidosis (PLD) inducers (AID 1259344; active = well fitted curve in the direction sought with a large enough effect; an effect the other way counts as inactive or inconclusive). In short, it runs like this: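 HepG2 cells grown on collagen I take up LipidTOX Red while exposed to compound for 24 h; after fixation they are imaged at 20x and pit metrics are extracted.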
A short description of test [16]: qHTS assay to identify small molecule HDAC inhibitors (AID 1259364). Also: nearly all actives have a fitted effect of over 45% in size. Also: potency is read from the fitted curve at half-maximal effect. The essentials:
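Homogeneous cell-based luminescent assay of endogenous class I/II HDAC activity; HCT-116 cells, 2 h compound exposure, 30 min HDAC-Glo development at RT.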

A short description of test [17]: qHTS assay to identify small molecule HDAC inhibitors - cell viability counter screen (AID 1259365). The essentials: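 Viability readout: CellTiter-Glo luminescence. Wild-type HCT-116 cells, 2hr compound treatment following overnight attachment at 37 C.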
Test [18] is described as follows: qHTS assay to identify small molecule agonists of the sonic hedgehog signaling (Shh) pathway - cell viability counter screen (AID 1259366). Also: nearly all actives have a fitted effect of over 50% in size. The essentials:
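Viability measured fluorometrically (CellTiter-Fluor, 1hr, 37C) in 3T3 Gli1-Luc reporter cells after 23hr compound exposure within a 24hr incubation at 37C/5% CO2.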

Test [19] can be described thus: qHTS assay to identify small molecule antagonists of the sonic hedgehog signaling (Shh) pathway - cell viability counter screen (AID 1259367). Also: nearly all actives have a fitted effect of over 55% in size. In short, it runs like this:
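After a 4 hr settling period, 3T3 Gli1-Luc cells were treated with DMSO-dissolved chemicals and conditioned medium, kept 24 hr at 37C in 5% CO2, and assayed for viability by CellTiter-Fluor fluorescence following 1 hr reagent incubation.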

Test [20] addresses Androgen receptor (Homo sapiens) (UniProt P10275). Put plainly: qHTS assay to identify small molecule antagonists of the androgen receptor (AR) signaling pathway using the MDA cell line in the presence of 0.5 nM R1881 (AID 1259243). Also: nearly all actives have a fitted effect of over 50% in size. The essentials:
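Steps: seed MDA-kb2 cells, incubate 5 hr at 37C; pin-transfer compounds in DMSO; add R1881 to 0.5 nM final; incubate 16 hr; add ONE-Glo, wait 30 min at room temperature; read luminescence.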

Estrogen receptor (Homo sapiens), sequence (P03372 whole entry, looked up): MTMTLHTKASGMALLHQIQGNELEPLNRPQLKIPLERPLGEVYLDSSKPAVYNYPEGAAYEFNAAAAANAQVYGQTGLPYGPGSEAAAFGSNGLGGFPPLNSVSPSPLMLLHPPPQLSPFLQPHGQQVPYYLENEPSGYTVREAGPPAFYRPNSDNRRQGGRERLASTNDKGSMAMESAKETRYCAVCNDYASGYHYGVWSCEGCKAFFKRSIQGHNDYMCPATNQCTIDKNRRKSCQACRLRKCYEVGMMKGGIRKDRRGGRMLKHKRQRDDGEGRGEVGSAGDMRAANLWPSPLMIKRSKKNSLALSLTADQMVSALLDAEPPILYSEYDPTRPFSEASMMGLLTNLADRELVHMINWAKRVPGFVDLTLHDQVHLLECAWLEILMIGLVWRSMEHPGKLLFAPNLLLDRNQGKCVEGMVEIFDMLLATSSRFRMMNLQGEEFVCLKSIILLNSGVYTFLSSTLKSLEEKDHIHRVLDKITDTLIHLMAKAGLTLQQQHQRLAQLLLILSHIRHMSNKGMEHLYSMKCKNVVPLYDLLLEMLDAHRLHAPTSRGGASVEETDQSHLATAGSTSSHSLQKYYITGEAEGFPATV
Androgen receptor (Homo sapiens), sequence (P10275 whole entry, looked up): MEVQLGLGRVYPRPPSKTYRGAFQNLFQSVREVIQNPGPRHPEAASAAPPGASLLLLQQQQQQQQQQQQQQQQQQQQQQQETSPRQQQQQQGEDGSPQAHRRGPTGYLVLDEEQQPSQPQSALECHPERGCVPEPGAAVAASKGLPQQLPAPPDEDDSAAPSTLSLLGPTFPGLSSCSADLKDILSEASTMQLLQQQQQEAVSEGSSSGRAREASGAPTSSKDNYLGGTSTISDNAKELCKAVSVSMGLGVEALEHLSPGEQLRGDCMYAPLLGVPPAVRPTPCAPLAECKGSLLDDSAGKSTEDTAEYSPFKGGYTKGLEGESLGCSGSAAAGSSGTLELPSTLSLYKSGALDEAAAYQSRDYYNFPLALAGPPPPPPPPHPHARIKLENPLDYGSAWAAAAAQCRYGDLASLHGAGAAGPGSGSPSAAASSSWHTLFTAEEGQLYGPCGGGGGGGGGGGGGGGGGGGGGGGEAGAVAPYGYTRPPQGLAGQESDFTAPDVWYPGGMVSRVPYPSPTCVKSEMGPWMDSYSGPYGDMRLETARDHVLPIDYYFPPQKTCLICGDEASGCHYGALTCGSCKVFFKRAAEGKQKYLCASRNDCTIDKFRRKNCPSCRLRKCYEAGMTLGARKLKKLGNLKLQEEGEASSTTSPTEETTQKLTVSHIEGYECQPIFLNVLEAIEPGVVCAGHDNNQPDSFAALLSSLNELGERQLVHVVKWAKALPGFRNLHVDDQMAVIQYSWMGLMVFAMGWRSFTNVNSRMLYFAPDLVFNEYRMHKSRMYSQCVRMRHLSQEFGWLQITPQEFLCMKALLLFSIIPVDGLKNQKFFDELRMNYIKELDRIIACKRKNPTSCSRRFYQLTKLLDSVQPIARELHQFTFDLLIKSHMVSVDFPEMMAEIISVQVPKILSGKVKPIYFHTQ

Regarding `CCN(CC)CCNC(=O)c1cc(Cl)c(N)cc1OC`, the Potency entry in test [1], in test [2], in [3], in test [4], in test [5] and in [6] was “inactive” each time. Further, the Potency entry in test [7], in test [8], in [9], in test [10], in [11] and in test [12] was “inactive” in each case. The Potency result in [13], in test [14], in test [15], in [16], in test [17] and in test [18] was “inactive” throughout. Moreover, in test [19], the Potency entry was “inactive”.
`O=C(O)CCC(=O)c1ccc(-c2ccccc2)cc1`: the Potency entry in test [1], in test [2], in [3], in [4], in test [5] and in test [6] was “inactive” throughout. Moreover, the Potency entry in test [7], in [8], in [9], in test [10], in [11] and in test [12] was “inactive” in each case. In addition, the Potency entry in [13], in test [20], in [17], in test [18] and in test [19] was “inactive” in each case. Moreover, in [16], the Potency is 13.3 µM (active).
With `COC(C)(C)OC`, the Potency entry in [1], in [2], in test [3], in test [4], in [5] and in test [6] was “inactive” each time. In addition, the Potency result in test [7], in test [8], in test [9], in test [10], in [11] and in test [12] was “inactive” each time. Moreover, the Potency entry in test [13], in test [14], in test [16], in [17], in test [18] and in test [19] was “inactive” throughout.
Regarding `NC(=O)CCCCC(N)=O`, the Potency entry in test [1], in [2], in test [3], in [4], in [5] and in test [6] was “inactive” each time. Besides, the Potency entry in [7], in [8], in test [9], in test [10], in [11] and in [12] was “inactive” each time. Moreover, the Potency result in test [13], in test [14], in test [16] and in [18] was “inactive” each time.
Take `Cc1ccc(S(=O)(=O)NC(=O)NC2CCCCC2)cc1`: the Potency entry in test [1], in [2], in [3], in test [4], in test [5] and in test [6] was “inactive” throughout. Also, the Potency entry in test [7], in test [8], in [9], in [10], in test [11] and in [12] was “inactive” each time. For the same compound, the Potency result in [13], in [14], in test [16], in [17], in test [18] and in test [19] was “inactive” in each case.
As to `COC(=O)CC(C(C)=O)C(=O)OC` (stereo not drawn), the Potency result in test [1], in test [2], in test [3], in test [4], in test [5] and in test [6] was “inactive” in each case. For the same compound, the Potency entry in test [7], in [8], in [9], in test [10], in test [11] and in test [12] was “inactive” each time. In addition, the Potency result in test [13], in test [20], in test [14], in test [16], in test [17] and in test [18] was “inactive” throughout. Further, the Potency entry in test [19] is “inactive”.
Consider `O=C(O)c1cccc(Oc2ccccc2)c1`, for which the Potency entry in test [1], in test [2], in [3], in [4], in test [5] and in [6] was “inactive” in each case. The Potency result in [7], in test [8], in test [9], in test [10], in test [11] and in test [12] was “inactive” each time. Moreover, the Potency result in test [13], in test [14], in test [16], in test [17], in [18] and in test [19] was “inactive” in each case.
For the compound `CCCCCCCCCCCC(=O)OCC(O)CO` (stereo not drawn), the Potency entry in [1], in test [2], in test [3], in [4], in test [5] and in test [6] was “inactive” throughout. The Potency result in test [7], in test [8], in test [9], in test [10], in test [11] and in test [12] was “inactive” throughout. Moreover, the Potency result in test [13], in [14], in test [16], in [17] and in test [18] was “inactive” each time.
